FAS-TE inh = inhibitors of human fatty acid synthase thioesterase domain | recombinant FAS-TE, OMFH fluorogenic substrate, fluorescence endpoint | inhibition, % at 15 µM | 0.67% of 360,000 active | AID 602261;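 active = compounds whose normalised, plate-corrected inhibition of enzyme fluorescence in the single-dose primary screen is 50% or more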;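 note: 0% = DMSO with enzyme and 100% = substrate without enzyme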
Myeloid diff 2 = promotes myeloid progenitor differentiation; calls only at 10 µM; AID 624256; ER-HoxA9 myeloid progenitors, lysozyme-GFP differentiation, flow cytometry; 1% of 360,000 active;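 active = normalized GFP-positive differentiation at or above the plate's own cutoff, the solvent-only control mean plus 3 SD; inconclusive = no clear call, values can overlap the other calls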;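 note: cells exposed to compound for four days before flow analysis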
NadD inh = NadD (S. aureus) enzyme inhibition | 0.78% of 360,000 active | inhibition, % at 20 µM | AID 602399 | purified NadD enzyme, colorimetric absorbance read-out; in the data active = inhibition above about 26%
CendR NRP1 mod = alters CendR peptide binding to human NRP-1; 0.85% of 360,000 active; O14786; FAM-RPARPAR peptide binding to NRP-1, fluorescence polarization; inhibition, % at 25 µM; AID 602438;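 active = inhibition or corrected inhibition above about 18%, plus a signal ratio from 0.5 to 1.5, limit read from the data, passing the limit was not always enough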
CRFR2-BP antag = blocks CRF-induced signaling of the CRF-BP/CRF-R2 complex. 0.59% of 350,000 active. AID 588475. inhibition, % at 11.8 µM. HEK293 CRF-R2/CRF-BP, CRF-induced calcium fluorescence;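 active = inhibition of the ligand-induced calcium signal above about 50% at the single tested concentration, limit read from the data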
Numbers without * were called inactive; i = inactive; ? = inconclusive; / = not tested or not shown; + = active, no number. This is a sample that favours compounds with a hit; in the whole collection about 3.6% have one here.

SMILES	FAS-TE inh	Myeloid diff 2	NadD inh	CendR NRP1 mod	CRFR2-BP antag
Brc1ccc(C2Nc3cccc4cccc(c34)N2)cc1	49	+	5	-10	3
O=S(=O)(NCCN1CCOCC1)c1ccc(Oc2ccccc2Cl)cc1	-1	+	-1	6	3
CN(C)c1ccc(NC(=O)CN2CCN(CC(=O)Nc3ccc(F)cc3)CC2)cc1	-2	i	6	5	5
CC1=NN(c2ccc([N+](=O)[O-])cc2)C(c2ccccc2)C1 (stereo not drawn)	18	i	-5	-8	39
C=C1CCN([C@@H](CC(C)C)C(=O)NCc2ccc(Cl)c(Cl)c2)S(=O)(=O)c2ccccc21	24	i	-6	32*	-4
Cc1nc2ccc(NS(=O)(=O)c3ccc(C)c(C)c3)cc2s1	8	i	1	-8	78*
CC(=O)Nc1ccc(C(=O)N2CCCC(c3cc(C(=O)Nc4ccccc4)no3)C2)cc1 (stereo not drawn)	-3	i	4	-7	/
COc1ccc2[nH]c3c(C)c4ccncc4c(C)c3c2c1	-97	?	36*	20	-5
Nc1cnc(Nc2ccc(Br)cc2)nc1N	-2	+	-3	-7	9
Cc1cccc(N2CC(C(=O)Nc3nnc(SCC(=O)NCC4CCCO4)s3)CC2=O)c1 (stereo not drawn)	-2	i	8	-40	-8
CCc1ccc(N2C(=O)Cc3c2nc(N)c(C#N)c3N)cc1	-2	i	7	-19	14
Cc1ccccc1NS(=O)(=O)c1ccc(C(=O)N(C)CC(=O)Nc2ccccc2Br)cc1	0	i	-4	-2	88*
CN1C(=O)[C@H]2[C@@H](c3ccc(C(F)(F)F)cc3)N[C@]3(CCCN(Cc4ccco4)C3=O)[C@H]2C1=O	-5	i	5	4	10
O=C(N/N=C/c1cc(Br)cc(Br)c1O)c1ccncc1	/	/	/	/	-164
Cc1sc(NC(=O)C2CC(=O)N(Cc3ccco3)C2)nc1-c1ccccc1 (stereo not drawn)	-2	i	0	-11	8
COc1ccc(NC(=S)N(Cc2ccc(N(C)C)cc2)Cc2ccco2)cc1	21	i	-4	7	32
CCCS(=O)(=O)NC(=O)C1(C)CCN(C(=O)c2ccnc(Cl)c2)C1 (stereo not drawn)	-10	i	1	-8	/
COc1ccccc1CNC(=O)c1cc(-c2ccccc2)nn1Cc1cc(C)no1	16	i	-7	27*	4
Clc1ccc(-n2cc(COCc3ccccc3)nn2)cc1	6	i	3	16	63*
Cc1cc2oc(=O)cc(-c3ccccc3)c2c(C)c1-c1ccc(O)cc1	35	i	-3	-3	50*
C/C(Cl)=C/Cn1c(N2CCCC2)nc2c1c(=O)n(C)c(=O)n2C	-3	+	-5	-3	-26
Cc1cc(C(=O)OCC(=O)Nc2cccc(S(=O)(=O)N(C)C)c2)c(C)o1	2	i	-7	24*	-1
CC(=O)Nc1ccc(NC(=O)CSc2nc(N)c(NC(=O)c3ccccc3F)c(=O)[nH]2)cc1	-4	i	-3	10	-7
Cc1nc(SCC(=O)NCC2CCCO2)c2c(C)c(C)sc2n1 (stereo not drawn)	-4	i	-1	21	0
Nc1nn2c(C(F)(F)F)cc(=O)[nH]c2c1N=Nc1cccc(F)c1	-1	i	1	1	87*
SMILES	FAS-TE inh	Myeloid diff 2	NadD inh	CendR NRP1 mod	CRFR2-BP antag
Cc1ccc(C(=O)Nc2cc([N+](=O)[O-])ccc2C)cc1	47	i	-2	0	-6
Cc1onc(-c2ccccc2Cl)c1C(=O)NCc1ccc(S(N)(=O)=O)cc1	-5	i	-3	8	1
CCCCC#Cc1cncc(C(=O)N/N=C/c2cccc(OC)c2)c1	16	i	-2	38*	5
Cc1c(NC(=S)N/N=C/C=C/c2ccc([N+](=O)[O-])cc2)c(=O)n(-c2ccccc2)n1C	-4	i	9	36*	15
COc1ccc(C(=O)Nc2ncc3c(n2)CC(c2ccco2)CC3=O)cc1 (stereo not drawn)	-3	i	3	36*	-6
O=C1CCSc2c1ccc1ccccc21	1	+	-5	1	61*
COc1cc(CN2C[C@@H](CO)O[C@@H](n3cnc4c(N5CCN(c6ccccc6)CC5)ncnc43)C2)cc(OC)c1OC	-1	i	-5	37*	/
COC(=O)c1cc2ccccc2c([N+](=O)[O-])c1O	5	i	-4	23*	-13
Cc1ccccc1NC(=O)CSc1nc(N)c(C#N)cc1C#N	-2	i	-2	-12	20
O=C(/C=C/c1ccccc1)Nc1nc(-c2ccncc2)cs1	6	i	4	1	22
Cc1ccn2c(=O)c(NC(=O)c3ccc4c(c3)OCO4)c(C)nc2c1	-1	i	2	-2	-5
Oc1ccc(C23CC4CC(CC(C4)C2)C3)cc1O	5	i	35*	3	-22
c1ccc(-n2nnnc2NCCCN2CCOCC2)cc1	-4	i	-1	30*	47
CN(C)S(=O)(=O)c1ccc(Cl)c(C(=O)NCc2ccco2)c1	-7	i	3	4	4
COC(=O)[C@]12CCCCC=C1N(Cc1ccccc1)C(=O)[C@H](CC(=O)NCc1cccc(C(F)(F)F)c1)C2	17	i	-2	7	/
Cc1ccc(S(=O)(=O)/N=C2\C(=O)c3ccccc3C([O-])=C2n2cc[n+](CCC(C)C)c2)cc1	3	/	6	31*	-3
CCc1ccc(C(=O)CCC(=O)Nc2ccc(OC)c(S(=O)(=O)N3CCCCC3)c2)cc1	21	i	-4	-2	5
COC(=O)c1cc(OC)c(OC)cc1NC(=O)C(C)Sc1ccc(C)cc1 (stereo not drawn)	25	i	-13	7	50*
CCN(C(=O)COC(=O)c1cc([N+](=O)[O-])ccc1N1CCOCC1)C1CCS(=O)(=O)C1 (stereo not drawn)	4	i	1	2	5
O=c1c(Sc2ccccc2)c(C(F)(F)F)[nH]n1-c1ccccc1	-2	i	-5	-3	81*
COc1ccc(NC(=O)C2=CC=CN3CCS(=O)(=O)N=C23)c(OC)c1	-8	i	-3	5	-14
CC(C)Cn1c(=O)[nH]c(=O)c2c(C(F)(F)F)cc(-c3ccccc3)nc21	11	i	-2	-3	-20
COc1ccc(NC(=O)c2oc3ccccc3c2NC(=O)C2CC2)cc1OC	1	i	-6	30*	2
CCCCN1C(=O)C(CC(=O)NCc2ccco2)CC(C(=O)N2CCOCC2)=C1C (stereo not drawn)	-8	i	0	-9	-16
Cc1ccc(Cn2cc(/C=N/Nc3ccc([N+](=O)[O-])cn3)c3ccccc32)cc1	-3	+	19	-97	-57
